# Only some compounds are listed: those with a hit (about 5.6% of all), similar ones and a draw of the others.
# CtBP-E1A inh: qHTS Assay for Inhibitors of the CtBP/E1A Interaction; actives 0.49% (n = 340,000); CtBP / adenovirus E1A interaction (AlphaScreen); activity change, % (test concentration not listed); AlphaScreen GST-E1A/His-CtBP binding, 1536-well; stronger effect = lower value; in the data active = activity change below about -65%; inconclusive = mostly about -30% to -63%
#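 Steps: dispense buffer (Tris pH 8.0, NaCl 300 mM, TCEP 1 mM, BSA, Tween 20); add 5X protein mix (GST-E1A, His-CtBP, 125 nM each); pin 23 nL compound; 2 h at 37 °C, dark; add 5X beads (50 ug/mL); 1 h; read.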
# Six1-Eya2 blk: qHTS Assay for Inhibitors of the Six1/Eya2 Interaction | Homeobox protein SIX1 (Homo sapiens) + Protein phosphatase EYA2 (Homo sapiens), … | AlphaScreen GST-Six1/His-Eya2 binding, biochemical; stronger effect = lower value | activity change, % (no concentration beside the values) | actives 0.56% (n = 360,000) | AID 651725, 2012; in the data active = activity change below about -65%; inconclusive = mostly about -30% to -63%
# Target sequence (O00167 whole entry, looked up): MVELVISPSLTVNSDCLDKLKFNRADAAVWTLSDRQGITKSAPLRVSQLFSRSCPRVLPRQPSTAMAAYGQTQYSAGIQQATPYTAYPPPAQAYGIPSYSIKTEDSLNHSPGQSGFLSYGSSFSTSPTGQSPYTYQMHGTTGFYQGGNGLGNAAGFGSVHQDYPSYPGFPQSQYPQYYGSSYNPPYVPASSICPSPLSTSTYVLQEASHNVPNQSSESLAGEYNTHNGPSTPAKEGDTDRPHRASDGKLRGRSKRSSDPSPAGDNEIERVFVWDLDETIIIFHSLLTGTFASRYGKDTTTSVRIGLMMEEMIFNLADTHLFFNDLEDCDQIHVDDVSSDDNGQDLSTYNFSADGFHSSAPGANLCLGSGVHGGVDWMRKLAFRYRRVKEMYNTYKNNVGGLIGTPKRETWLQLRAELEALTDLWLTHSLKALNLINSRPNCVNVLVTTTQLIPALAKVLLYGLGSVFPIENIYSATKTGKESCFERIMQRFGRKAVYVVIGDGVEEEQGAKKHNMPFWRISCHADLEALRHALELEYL
# Target sequence (Q15475 whole entry, looked up): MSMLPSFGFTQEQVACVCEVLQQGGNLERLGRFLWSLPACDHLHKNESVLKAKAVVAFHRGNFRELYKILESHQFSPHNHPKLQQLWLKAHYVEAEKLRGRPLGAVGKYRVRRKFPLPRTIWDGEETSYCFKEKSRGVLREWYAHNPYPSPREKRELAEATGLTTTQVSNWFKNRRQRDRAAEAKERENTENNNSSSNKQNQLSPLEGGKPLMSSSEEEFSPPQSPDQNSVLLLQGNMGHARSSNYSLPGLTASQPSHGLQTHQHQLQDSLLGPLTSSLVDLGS
#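 Homogeneous AlphaScreen proximity assay pairing GST-Six1 with His-tagged Eya2 (added as 5X mix: 250 nM and 500 nM) in 50 mM Tris pH 8.0, 300 mM NaCl, 1 mM TCEP. Glutathione donor and nickel acceptor beads; 1 h, 37 °C, dark.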
# RORg inh: qHTS for inhibitors of ROR gamma transcriptional activity. actives 5.4% (n = 310,000). Drosophila S2 Gal4-RORgamma UAS-luciferase reporter, 20 h. Potency, µM (doses to about 53.6 µM), without a hit: at the top dose activity change, negative = inhibition, hits mostly inhibitors; also: potency is read from the fitted curve at half-maximal effect; nearly all actives have a fitted effect of over 60% in size
#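 In this cell-based reporter format, copper sulfate (700 uM final) drives Gal4–ROR gamma fusion expression from a metallothionein promoter in Drosophila Schneider cells; compounds preincubated 1 hr, reporter read after 20 hr at ambient temperature.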
# PKM2 act: qHTS Assay for Activators of Human Muscle isoform 2 Pyruvate Kinase; purified PKM2, Kinase-Glo ATP luminescence, activation; response scale: 0% is enzyme alone, no compound; Potency, µM (series often up to 57.5 µM), for inactives: at the top dose activation, hits mostly activators; actives 0.34% (n = 260,000); also: potency is read from the fitted curve at half-maximal effect; nearly all actives have a fitted effect of over 55% in size
#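 ATP formation by purified human PK-M2, quantified via coupled luciferase luminescence after 1 h at room temperature with 0.1 mM ADP and 0.5 mM PEP final.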
# Gal4-VP16 FLuc: VP16 counterscreen qHTS for inhibitors of ROR gamma transcriptional activity; Drosophila S2 Gal4-VP16 UAS-luciferase, luminescence, 20 h; Potency, µM (top dose mostly 53.6 µM), inactives show at the highest dose activity, negative = inhibition, usual class: inhibitors; actives 3.5% (n = 310,000);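 also: Gal4-VP16 expression switched on by copper sulfate through the metallothionein promoter; potency is read from the fitted curve at half-maximal effect; nearly all actives have a fitted effect of over 50% in size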
# Starred values were filed as active, the others as inactive; u = inconclusive; x = not tested or not shown; [ ] = dose if it differs, or a comment. Unless noted, calls follow the shape of the dose curve; as a rule, active = well fitted curve in the direction sought with a large enough effect; inconclusive = small, poorly fitted or top-dose-only effect, or another doubt; inactive = no such curve, though single readings can be large; an effect the other way counts as inactive or inconclusive. % is scaled to controls: 0 for no effect and ±100 for the full control effect.
SMILES,CtBP-E1A inh,Six1-Eya2 blk,RORg inh,PKM2 act,Gal4-VP16 FLuc
COc1ccc(OC)c2sc(NNC(=O)C3COc4ccccc4O3)nc12 (stereo not drawn),7,-8,u,2%,-12%
c1ccc(OCCn2c(-c3ccco3)nc3ccccc32)cc1,-6,-10,11µM*,-3%,1%
Fc1cccc(Cc2c(-c3cccc(Cl)c3)nc3ccc(Cl)cn23)c1,-19,5,x,x,x
CC(C)C[C@H](NC(=O)c1nc[nH]c1C(=O)N1CCN(c2ccccc2)CC1)C(=O)OC(C)(C)C,-9,-8,13µM*,2%,u
CCCCOc1ncnc2c1[nH]c1ccc(C)cc12,4,5,-24%,5%,10µM*
O=C(CN1C(=O)NC2(CCCc3ccccc32)C1=O)NCC(F)(F)F (stereo not drawn),13,-4,-1%,x,4%
COc1ccc(NC(=S)N2CCCN(Cc3cccc(Cl)c3)C2)cc1,-14,-9,13µM*,3%,3%[10 µM]
C=C1C(=O)O[C@H]2C[C@]3(C)C([C@@H](OC(=O)/C(C)=C/C)[C@H]12)[C@](C)(O)CC[C@H]3O (stereo partly drawn),x,2,11µM*,x,u
c1ccc(CCNc2nc(-c3ccccn3)nc3ccccc23)cc1,u,u,0.25µM*,-4%,4.5µM*
CC(=O)NC12CC3CC(C1)CC(C(=O)NCc1ccc(C)cc1)(C3)C2,-2,-8,-1%,-5%,-1%
Cc1cccc(C)c1NC(=S)NC(=O)c1cccc(Cl)c1,7,-1,x,x,x
CCCn1c(=O)c(C(=O)NCc2ccccn2)c(O)c2ccccc21,-9,11,10µM*,25%,u
Cc1[nH]c(=O)c(C(=O)/C=C/c2ccccc2F)c2c1CCCC2,9,0,5.6µM*,-1%,5.6µM*
C/C(=N\NC(=O)c1ccccc1C)c1cccc([N+](=O)[O-])c1,-4,2,-15%,1%,21%
Fc1ccc(CN2CCCN(C(=S)Nc3ccc(F)cc3)CC2)cc1,2,-4,-23%,2%,6%
Cc1ccc(C)c(C(C)NC(=O)Cc2cccs2)c1 (stereo not drawn),6,4,2%,-2%,-2%
Cn1c(O)c(N=NC(=O)c2ccccc2O)c2ccccc21,x,-14,-41%,-16%,-25%
COc1ccc(Cn2c(=S)[nH]c3cc(OC)c(OC)cc3c2=O)cc1,-17,27,3.5µM*,3%,u
Cc1nc(C)c(-c2ccc(SCc3ccccc3F)nn2)s1,x,-11,28%,-1%[0.46 µM],-2%
CC(=O)Nc1ccccc1NC(=O)C/C(C)=N/NC(=O)C1CCCCC1,1,-3,-16%,7%,4%
Cc1ccc(/C=N/n2c(-c3ccccc3)n[nH]c2=S)cc1,-12,-3,u,-4%,2.8µM*
O=C(NC(=S)NC1C2CC3CC(C2)CC1C3)c1ccccc1 (stereo not drawn),-17,-16,1.6µM*,-8%,1.8µM*
CC(OC(=O)c1ccc2c(=O)n3c(nc2c1)CCC3)C(=O)NC1CCCCC1C (stereo not drawn),5,8,-2%,-1%,-7%
Cc1ccc2nc(C3CCCN(C(=S)Nc4cccc(C)c4C)C3)[nH]c2c1 (stereo not drawn),-13,-8,11µM*,1%,u
Cc1cccc(NC(=O)CSc2nncn2N)c1C,5,3,x,x,x

# Source: PubChem BioAssay (National Center for Advancing Translational Sciences (NCATS))
